From PubChem BioAssay (NCI)
About 79,000 compounds went through this panel and 15% of them were active in at least one assay; those are over-represented in the sample as a whole. Values without a mark were called inactive. Activity calls are given as the source filed them. No stated cut-off is given here; in the data, active means growth inhibition above about 70%; inactive means the rest.

Columns and labels:
[1] = NCI Yeast Anticancer Drug Screen. Data for the rad50 strain (AID 155);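 further: 0% = growth of vehicle-only cultures of the same strain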; settings: S. cerevisiae rad50 strain growth inhibition; at 50.0 µM; active compounds read high
Summary of the method: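 Readout: growth inhibition relative to vehicle-treated cultures. Compound exposure was carried out in a genetically defined yeast strain deficient in DNA damage repair.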

[2] = NCI Yeast Anticancer Drug Screen. Data for the mec2-1 strain (AID 157); settings: S. cerevisiae mec2-1 strain, at 50.0 µM, active compounds read high
Summary of the method: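 Vehicle-treated cultures served as reference for growth inhibition of compound-exposed mec2-1 yeast.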

[3] = NCI Yeast Anticancer Drug Screen. Data for the sgs1 mgt1 strain (AID 161);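 further: 0% = growth of cultures given vehicle only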; settings: S. cerevisiae sgs1 mgt1 strain, at 50.0 µM, active compounds read high
Summary of the method: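 Genetically altered yeast, compound exposure, growth inhibition relative to vehicle.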

[4] = NCI Yeast Anticancer Drug Screen. Data for the cln2 rad14 strain (AID 165);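 further: 0% = growth equal to vehicle treated cultures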; settings: S. cerevisiae cln2 rad14 strain, at 50.0 µM, active compounds read high
Summary of the method: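 Each compound was tested on cln2 rad14 yeast. Inhibition of growth was calculated against vehicle-exposed controls.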

[5] = NCI Yeast Anticancer Drug Screen. Data for the bub3 strain (AID 167); settings: S. cerevisiae bub3 mutant strain, at 50.0 µM, active compounds read high
Summary of the method: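 Readout: yeast growth inhibition, expressed relative to vehicle-only wells. The test organism is a mutant strain from a panel with lesions in DNA repair or checkpoint genes.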

[6] = NCI Yeast Anticancer Drug Screen. Data for the mlh1 rad18 strain (AID 175); settings: S. cerevisiae mlh1 rad18 strain growth inhibition; at 50.0 µM; active compounds read high
Summary of the method: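 Vehicle-treated cultures served as the reference for growth inhibition in a yeast strain carrying DNA damage repair alterations exposed to each compound.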

Structure (SMILES) | growth inhibition [1] | growth inhibition [2] | growth inhibition [3] | growth inhibition [4] | growth inhibition [5] | growth inhibition [6]
CC1CC(=O)N2CCCNC2=C1C#N (stereo not drawn) | -0.55% | 4.6% | 12.8% | 19.2% | 3.75% | 26.1%
CCC[C@H]1C(=O)N=C(N)N1C(=O)OCc1ccccc1 | 0.9% | 2.9% | -5.5% | -28.3% | -3.3% | -7%
O=C(NCC1CC1)NC(=O)c1ccccc1F | -4.3% | -34.6% | -14.3% | 16.6% | -10.6% | -16.9%
O=C1OC(=O)C2C1C1CCC2C1(c1ccccc1)c1ccccc1 (stereo not drawn) | 22.5% | -0.95% | 31.4% | -4.7% | -0.05% | -2.85%
O=S(=O)(c1ccc(NC(=S)NCc2ccco2)cc1)N1CCCCC1 | 46% | 5.6% | 42.1% | 38.3% | 28.9% | 25.6%
CCSC(N)=Nc1ccccc1 (tested in a mixture with another compound) | 13.2% | 9.5% | 21.8% | 13.3% | 12.1% | 18.1%
CCOC(=O)Nc1n[nH]nc1Cl | -21.5% | -10.1% | 25.1% | -20.9% | -20.1% | -12.7%
c1ccc(-c2cccc(-c3cccc(-c4ccccc4)c3)c2)cc1 | 18.1% | 0.6% | 7.5% | -47.9% | 16.8% | -6.65%
COc1cccc2cc(C(=O)Nc3ccccc3)c(=N)oc12 | 2.75% | 12.7% | -31% | 9.3% | -37.9% | -43%
O=C(O)CCc1ccncc1 | 2.25% | 9% | 12.8% | -1.7% | 7.1% | -0.95%
Cc1ccc(OC(=O)c2ccc([N+](=O)[O-])cc2)cc1C(C)C | -15.6% | -9.25% | -11.7% | -6.45% | -10.1% | -22%
CN=C(NN)NS(=O)(=O)c1cc(C)c(Cl)cc1S | -12.6% | -22.8% | -11.7% | -10.9% | 3.4% | 7.05%
[C-]#[N+]C1(c2ccccc2)C2CC3CC(C2)CC1C3 (stereo not drawn) | -1.7% | -7.05% | -4.35% | -16.9% | -4.25% | 9.35%
CCn1c(=O)c2c3ccc(O)cc3[nH]c2c2ccc(O)cc21 | -63.7% | -74.6% | -4.8% | -14.6% | -23.8% | -43.5%
O=C(OCCCl)Oc1c(Cl)cc([N+](=O)[O-])cc1[N+](=O)[O-] | 99.6% (active) | 99.8% (active) | 99.7% (active) | 99% (active) | 99.2% (active) | 99.5% (active)
COc1ccc(C=Nc2c(O)ccc3ccccc23)cc1OC | 12.6% | -11.6% | -24.9% | -15.3% | -17.4% | -0.75%
Cc1ccc(S(=O)(=O)OCC2CC=CCC2COS(=O)(=O)c2ccc(C)cc2)cc1 (stereo not drawn) | 5.4% | -8.2% | -9.75% | -15.2% | 6% | 28.8%
COc1ccc(C2C(=O)c3ccc(OC)cc3OC2c2cccnc2)cc1 (stereo not drawn) | 14.9% | -8.8% | 53.7% | 29.6% | 45.8% | 25.2%
CCOCCOCCOC(=O)C(C)O (stereo not drawn) | 14.7% | 7.1% | 2.25% | 6.55% | -18.6% | -3.4%

Structure (SMILES) | growth inhibition [1] | growth inhibition [2] | growth inhibition [3] | growth inhibition [4] | growth inhibition [5] | growth inhibition [6]
CN(C)c1nc(S(C)(=O)=O)nc2nc(S(C)(=O)=O)[nH]c12 | 2.45% | -19.1% | -4% | -47% | 1.95% | -17.6%
CC1(C)OC2OC(COC(=O)c3ccc([N+](=O)[O-])cc3)C3OC(C)(C)OC3C2O1 (stereo not drawn) | -13.6% | -8.45% | -8.85% | -28.1% | 0.85% | -25.4%
C#Cc1nc(N)c2ncn(C3OC(COS(N)(=O)=O)C(O)C3O)c2n1 (stereo not drawn) | 17.1% | 32.5% | 7.9% | 28.4% | 10.3% | 10.6%
CC1CC2=C(C1)C(C1(C)C(=O)CC3C(C1=O)C3(C)C)C(C)C2=O (stereo not drawn) | 2.3% | -24.6% | 5.5% | 3.3% | 4.6% | -44.6%
Nc1c(Cl)ncnc1NCCN1CCOCC1 | -3.85% | 1.9% | 1.55% | -22.1% | -17.5% | -18.4%
COc1ccc(/C=C/C(=O)N(C)C)cc1 | 3.1% | 5.65% | -0.15% | 12.4% | -2.5% | -3.05%
Cc1nnsc1-c1nc2ccccc2[nH]1 | 22.2% | 1.95% | 9.35% | 20.1% | 32.5% | 38.4%
O=c1cnc2c(ccc3ccccc32)[nH]1 | -2.7% | -20.8% | -16.1% | 6.55% | 8.4% | -5.95%
CN(C)c1ccc(-c2ccncc2)cc1 | 21.6% | 15.2% | 18.9% | -11.8% | 17.4% | 17.2%
O=C1Cc2c([nH]c3c(Cl)cccc23)-c2ccccc2N1 | -4.65% | 14.6% | -19.2% | 21.8% | 4.5% | -23.4%
COc1ccc2oc(=N)c(C(=O)NCc3ccccc3)cc2c1 | -4% | -0.85% | -19.1% | -6.35% | -34.1% | -24.6%
Cc1cc(C)c(S(N)(=O)=O)c(C)c1 | -1.2% | -16.6% | -28.2% | -5.4% | -15.1% | -0.8%
COCc1ccnn1-c1ccccc1C | -5.85% | 13.5% | 9.3% | -8.45% | 5.2% | -6.05%
C/C(CC(O)(C(F)(F)Cl)C(F)(F)Cl)=N\NC(N)=S | 29.9% | -3.05% | 0.1% | 20.1% | -0.55% | 25.2%
CCC(C)(C)c1ccc(O)c(CNCCO)c1 | 26.8% | -2.55% | 2.9% | -18.9% | 7.55% | 8.85%
N#CCCN(CCC#N)c1ccc(/C=C2\N=C(COc3ccc(Cl)cc3Cl)OC2=O)cc1 | -12.9% | -10% | -14.8% | 0.7% | 6.8% | -4.3%
COc1ccc(C2SCC(=O)N2NC(=O)c2ccc(NC(C)=O)cc2)cc1 (stereo not drawn) | -50% | -49.5% | -62.5% | -8.9% | -21.7% | -61.5%
COC1=C2CC(C)CC(OC)C(OC(C)=O)C(C)/C=C(\C)C(OC(N)=O)C(OC)/C=C\C=C(/C)C(=O)NC(=CC1=O)C2=O (stereo not drawn) | 90% (active) | 91% (active) | 92.2% (active) | 87.2% (active) | 90.7% (active) | 89.4% (active)
COc1ccccc1NC(=O)Nc1ccccc1 | 1.9% | -4.3% | 3.7% | -23.5% | -4.65% | 0.3%
